Test results taken from PubChem BioAssay AID1117319 (Southern Research Institute, 2015).
Hit rate of the full screen: of about 260,000 compounds, about 1,500 (0.58%) were called active. Roughly 5% stayed inconclusive and do not appear here.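 The calls were made as follows: active = inhibition above a set limit at one or more doses, reproduced on every date tested; inconclusive = results disagree between test dates, or hit never tested in dose response; inactive = the rest.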 These entries were drawn from the full list. Entries with a potency or affinity are not part of this list.

What follows are molecules tested against Virion infectivity factor (Human immunodeficiency virus type 1 group M subtype B (isolate BH10)) + Virion infectivity factor (Human immunodeficiency virus type 1 group M subtype B (isolate BRU/LAI)) + Virion infectivity factor (Human immunodeficiency virus type 1 group M subtype B (isolate PCV12)) + Virion infectivity factor (Human immunodeficiency virus type 1 group M subtype B (isolate HXB2)) + DNA dC->dU-editing enzyme APOBEC-3G (Homo sapiens) (UniProt P69720+P69721+P69722+P69723+Q9HC16) (assay: inhibitors of Vif binding to APOBEC3G peptide, primary screen, biochemical, TR-FRET, GST-Vif 1-94, biotin-A3G peptide, dose response retest (AID 1117319;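 also: Vif residues 1-94 fused to GST binding biotinylated APOBEC3G peptide 110-148; 0% = full assay without inhibitor and 100% = GST in place of GST-Vif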)). Settings: stronger effect = higher value.

inhibition, inactive:
COc1ccc(-c2csc3nc(C)nc(N4CCN(C(C)=O)CC4)c23)cc1OC -6.79%
COc1cc(S(=O)(=O)NC2CCCCC2)ccc1F -3.56%
COc1ccc(C2c3c(-c4ccccc4O)n[nH]c3C(=O)N2Cc2ccco2)cc1OC (stereo unspecified) -4.89%
NC(=O)C[C@@H]1N[C@]2(C(=O)Nc3ccccc32)[C@@H]2C(=O)N(C3CCCCC3)C(=O)[C@H]12 6.65%
CC(C)[C@@H]1N[C@]2(C(=O)Nc3ccccc32)[C@@H]2C(=O)N(c3cccc(C(F)(F)F)c3)C(=O)[C@@H]21 7.45%
C=CCNC(=S)N/N=C/c1ccc(N(CC)Cc2ccccc2)cc1 -8.07%
CCOC(=O)c1cc(-c2cccc(C(F)(F)F)c2)nc2nc(SC)[nH]c(=O)c12 -8.37%
O=C(Nc1ccnn1C1CCN(Cc2ccc(C#CCCO)cc2)CC1)c1cccc(F)c1 4.84%
CCS(=O)(=O)Nc1ccc(NC(C)=O)cc1 10.1%
CNC(=O)CSc1nnc(-c2ccccc2)n1C -0.87%
CCc1ccc(-c2nc(CN3CCC(C(=O)N4CCN(c5ccccn5)CC4)CC3)c(C)o2)cc1 -7.35%
Cc1oc(-c2cccc(Cl)c2)nc1CN1CCC(C(=O)N2CCN(c3ccccn3)CC2)CC1 6.2%
CCOc1ccc2nc(NC(=O)C3CCCN(S(=O)(=O)c4c(C)noc4C)C3)sc2c1 (stereo unspecified) -3.03%
Cc1cc(NC(=O)c2ccc(Cl)cc2)c(C)cc1O -1.13%
Cc1cc(C(c2ccc(O)cc2)c2cc(C)c(O)cc2C)c(C)cc1O 1.89%
CCOC(=O)c1c(S(=O)(=O)NCC2CCN(Cc3cccc(F)c3)CC2)c(C)n(C)c1C -4.42%
O=C(CCN1C(=O)/C(=C/c2ccccc2Cl)SC1=S)NC1=NCCS1 9.65%
O=C(CCN1C(=O)S/C(=C\c2cccs2)C1=O)NC1=NCCS1 25.6%
CCC1(c2ccc(F)cc2)NC(=O)N(CC(=O)NCc2ccc(C)cc2)C1=O (stereo unspecified) -8.4%
COc1cccc(C(=O)N2CCN(C(=O)Cc3ccccc3)CC2)c1 -2.27%
CC1=NN(c2ccccc2)C(=O)/C1=C\c1cc(C)n(C)c1C 6.69%
O=C(Cn1cnc2c(nnn2Cc2ccccc2)c1=O)NCc1ccco1 -2%
Cc1ccc(Cn2nnc3c(=O)n(CC(=O)NCc4ccco4)cnc32)cc1 16.3%
NS(=O)(=O)c1ccc(N/N=C/c2ccc(O)cc2O)c([N+](=O)[O-])c1 -13.8%
CC(O)CNc1ccc([N+](=O)[O-])cc1S(=O)(=O)N1CCOCC1 (stereo unspecified) 6.02%
NS(=O)(=O)c1ccc(N/N=C/c2ccccc2C(=O)O)c([N+](=O)[O-])c1 -3.72%
O=[N+]([O-])c1ccc(NCCCO)c(S(=O)(=O)N2CCOCC2)c1 -0.32%
O=C(CCNS(=O)(=O)c1ccc(Br)cc1)N1CCN(c2ccccc2O)CC1 0.32%
Cc1ccc(OCCOCCN2CCN(C)CC2)c([N+](=O)[O-])c1 6.13%
CCOC(=O)C1CCN(c2c(NCc3ccc(C(=O)NC4CCCC4)cc3)c(=O)c2=O)CC1 0.11%
COc1ccc(Cc2c(O)nc(SCC(=O)N3CCCCCC3)[nH]c2=O)cc1 -4.82%
Cc1cccc(NC(=O)/C=C/c2cccs2)n1 4.61%
O=C(/C=C/c1cccs1)Nc1cccc(NC(=O)/C=C/c2cccs2)n1 13.7%
Cc1nn(-c2ccc(Cl)cn2)c2c1C(=O)CC(C)(C)C2Br (stereo unspecified) -0.39%
CO[C@@]12[C@@H]3N[C@@H]3CN1C1=C(C(=O)C(N)=C(C)C1=O)[C@@H]2COC(N)=O 5.83%
[O-][n+]1c2ccc3nonc3c2nn1-c1ccccc1Cl -0.31%
O=C(CSc1ccc(-c2ccccn2)nn1)Nc1nccs1 -5.9%
CCOCCCNC(=O)c1cccc(NC(=O)C2=C(C)OCCS2)c1 -0.24%
COc1cc(CC(=O)OCC(=O)Nc2ccc([N+](=O)[O-])cc2)cc(OC)c1OC 31.8%
COc1ccc([N+](=O)[O-])cc1NC(=O)COC(=O)Cc1cc(OC)c(OC)c(OC)c1 -5.64%
Cc1csc(SCC(=O)NC2CCS(=O)(=O)C2)n1 (stereo unspecified) -3.32%
COc1cccc(NC(=O)CN2C(=O)COc3ccc(S(=O)(=O)N4CCOCC4)cc32)c1 0%
CC(=O)c1ccc(NC(=O)c2ccc(-n3cnnn3)cc2)cc1 -12.9%
CCOC(=O)c1cccc(NC(=O)c2ccc(-n3cnnn3)cc2)c1 -5.14%
COc1ccc(NC(=O)CCc2ccccc2)cc1S(=O)(=O)N1CCCCC1 2.14%
O=C(Nc1nc2ccccc2s1)c1ccc2c(c1)S(=O)(=O)c1ccccc1C2=O 28.5%
O=C(c1ccc(Br)o1)N1CCN(C/C=C/c2ccccc2)CC1 2.12%
C/C(=N\NC(=S)NCc1ccccc1)c1ccc(C(C)(C)C)cc1 9.19%
C/C(CCC(=O)O)=N/Nc1ccc([N+](=O)[O-])cc1[N+](=O)[O-] 5.85%
O=C1C(Cl)=C(NCCCN2CCOCC2)C(=O)c2ccccc21 3.39%
CN1CCN(C2=C(Cl)C(=O)N(Cc3ccccc3)C2=O)CC1 14.1%
CN1CCN(C2=C(NS(=O)(=O)c3ccccc3)C(=O)c3ccccc3C2=O)CC1 -3.21%
CC(C)NC1=C(Cl)C(=O)c2ccccc2C1=O 2.61%
NC(=O)C1CCN(C2OC(=O)c3ccccc32)CC1 (stereo unspecified) -1.56%
NC(=O)C1CCN(C2=C(NS(=O)(=O)c3ccc(Cl)cc3)C(=O)c3ccccc3C2=O)CC1 10.6%
COc1ccc(OC)c(NC(=O)CNC(=O)Cn2c(C)cc3ccccc3c2=O)c1 7.41%
